{
  "source": "PubChem BioAssay (Tox21)",
  "note": "Records with an inconclusive call do not appear. Where a call stands in place of a potency, no number is given. The source made the active and inactive calls. Calls come from the whole dose curve; as a rule, active = well fitted cell-killing curve with a large enough effect in the repeat runs; inconclusive = weak or mixed curves, or effect the other way; inactive = no such curve, though single readings can be large or run the other way.",
  "data": [
    {"assay": "qHTS assay to identify small molecule antagonists of the vitamin D receptor (VDR) signaling pathway - cell viability counter screen (AID 743225); note: nearly all actives have a fitted effect of over 50% in size", "settings": "VDR-bla HEK293T viability, CellTiter-Glo luminescence, 16 h; series mostly up to 61 µM", "excerpt": "U.S. Tox21 Program National Center for Advancing Translational Sciences [NCATS] NIH Chemical Genomics Center [NCGC] U.S. Environmental Protection Agency [EPA] National Institutes of Environmental Health Sciences [NIEHS] National Toxicology Program [NTP] U.S. Food and Drug Administration [FDA] Tox21 Assay Overview: The vitamin D receptor (VDR), a member of nuclear hormone receptor superfamily, plays a critical role in calcium homeostasis and bone metabolism. It is also involved in cell differentiation and growth, and thrombogenicity. To identify the compounds that inhibit VDR signaling, the VDR-UAS-bla HEK 293T cell line (Invitrogen, Carlsbad, CA, USA) containing a beta-lactamase reporter gene under the control of an upstream activator sequence (UAS) was used to screen the Tox21 10K compound library. The cytotoxicity of the Tox21 compound library against the VDR-bla cell line was tested in parallel by measuring the cell viability using CellTiter-Glo assay (Promega, Madison, WI) in the same wells.\nTox21 Assay Protocol Summary: VDR-bla cells were dispensed at 2,000 cells/5 uL of assay medium per well into black wall/clear-bottom 1536-well plates using a Multidrop Combi (Thermo Fisher Scientific, Waltham, MA) dispenser. After the assay plates were incubated at a 37C and 5% CO2 for 4 h, 23 nL of compounds dissolved in DMSO, positive controls or DMSO only was transferred to the assay plate by a Pintool station (Kalypsys, San Diego, CA), followed by addition of 1 uL of 1-alpha, 25-Dihydroxy Vitamin D3 (3 nM, final concentration in the wells) using a Bioraptr Flying Reagent Dispenser (FRD) workstation (Beckman Coulter, Indianapolis, IN). The plates were incubated at 37C and 5% CO2 for 16 h, and then 1 uL of LiveBLAzerTM B/G FRET substrate was added using a Bioraptr FRD. The plates were incubated at room temperature for 2 h and fluorescence intensity was measured by an Envision plate reader (PerkinElmer, Shelton, CT). For cell viability readout that measures cytotoxicity, 3 ul/well of CellTiter-Glo reagent was added into the assay plates using a Bioraptr FRD. After 30 min incubation at room temperature, the luminescence intensity in the plates was measured using a ViewLux plate reader (PerkinElmer).", "values": [
      {"smiles": "CCCCCCCCCCCCC(=O)O", "Potency": "inactive"},
      {"smiles": "O=c1[nH]cnc2ccccc12", "Potency": "inactive"},
      {"smiles": "CCCCCC(CO)CCC", "note": "(stereo not given)", "Potency": "inactive"},
      {"smiles": "COc1ccc2[nH]c(S(=O)Cc3ncc(C)c(OC)c3C)nc2n1", "note": "(stereo not given)", "Potency": "inactive"},
      {"smiles": "O=C1CCCCCO1", "Potency": "inactive"},
      {"smiles": "CCCOc1ccc2nc(NC(=O)OC)[nH]c2c1", "Potency": "inactive"},
      {"smiles": "O=C(C(=O)c1ccc(Br)cc1)c1ccc(Br)cc1", "Potency": "inactive"},
      {"smiles": "CC(=O)c1ccc2c(c1)[C@H](NC(=O)c1ccc(F)cc1)[C@@H](O)C(C)(C)O2", "Potency": "inactive"},
      {"smiles": "c1ccc(OCc2ccc(CCCN3CCOCC3)cc2)cc1", "Potency": "inactive"},
      {"smiles": "Oc1ccc2c(c1)OCO2", "Potency": "inactive"},
      {"smiles": "CCCCCCCCCO", "Potency": "inactive"},
      {"smiles": "COc1cc(C(C)(C)C)c(O)c(C(C)(C)C)c1", "Potency": "inactive"},
      {"smiles": "Cc1c(Cn2ccnc2)c2ccccc2n1CCC(=O)O", "Potency": "inactive"},
      {"smiles": "CC(C(=O)O)c1ccc(C(=O)c2ccccc2)s1", "note": "(stereo not given)", "Potency": "inactive"},
      {"smiles": "CC(=O)NCCCS(=O)(=O)O", "Potency": "inactive"},
      {"smiles": "ClC(Cl)(Cl)c1ccc(C(Cl)(Cl)Cl)cc1", "Potency": "inactive"},
      {"smiles": "O=C(O)COC(=O)Cc1ccccc1Nc1c(Cl)cccc1Cl", "Potency": "inactive"},
      {"smiles": "CCCCCCCCCC(=O)OCC", "Potency": "inactive"},
      {"smiles": "c1ccc(-c2nc[nH]c2-c2ccccc2)cc1", "Potency": "inactive"},
      {"smiles": "CN(C)CCCNCCCN", "Potency": "inactive"},
      {"smiles": "O=C(O)C(c1ccc(Cl)cc1)c1ccc(Cl)cc1", "Potency": "inactive"},
      {"smiles": "OC(CCN1CCCCC1)(c1ccccc1)C1CCCCC1", "note": "(stereo not given)", "Potency": "inactive"},
      {"smiles": "NC[C@H]1O[C@H](O[C@H]2[C@H](O)[C@@H](O[C@H]3O[C@H](CO)[C@@H](O)[C@H](N)[C@H]3O)[C@H](N)C[C@@H]2N)[C@H](O)[C@@H](O)[C@@H]1O", "viability change, negative = cytotoxic": "9.2% [at 6.95 µM] (inactive)"},
      {"smiles": "O=C(O)/C=C/c1cnc[nH]1", "Potency": "inactive"},
      {"smiles": "CCCCOc1cc(C(=O)OCCN(CC)CC)ccc1N", "Potency": "inactive"},
      {"smiles": "CCOC(=O)C1=NN(c2ccccc2)C(=O)C1", "Potency": "inactive"},
      {"smiles": "CC(C)(C)c1cc(CO)cc(C(C)(C)C)c1O", "Potency": "inactive"},
      {"smiles": "O=C(c1ccc(O)cc1)c1ccc(O)cc1", "Potency": "inactive"},
      {"smiles": "C=Cc1c(C)c2cc3[nH]c(cc4nc(cc5nc(cc1[nH]2)C(C)=C5CCC(=O)O)C(CCC(=O)O)=C4C)c(C)c3C=C", "Potency": "inactive"},
      {"smiles": "O=S(=O)(O)c1ccc(O)c2ncccc12", "Potency": "inactive"},
      {"smiles": "COCCO", "Potency": "inactive"},
      {"smiles": "CN(c1nccc(=O)[nH]1)C1CCN(c2nc3ccccc3n2Cc2ccc(F)cc2)CC1", "Potency": "inactive"},
      {"smiles": "CC(CN)CCCN", "note": "(stereo not given)", "Potency": "inactive"},
      {"smiles": "Nc1ccc(C(=O)Nc2ccccc2N)cc1", "Potency": "inactive"},
      {"smiles": "CCCCc1cc2ccccc2c(OCCN(C)C)n1", "Potency": "inactive"},
      {"smiles": "Cc1ncsc1CCO", "Potency": "inactive"},
      {"smiles": "CNS(=O)(=O)Cc1ccc2[nH]cc(CCN(C)C)c2c1", "Potency": "inactive"},
      {"smiles": "O=C(O)[C@@H]1[C@H]2C[C@H]3c4[nH]c5ccccc5c4CCN3C[C@@H]2CC[C@@H]1O", "Potency": "inactive"},
      {"smiles": "COC(=O)CSc1cc(N=c2sc(=O)n3n2CCCC3)c(F)cc1Cl", "Potency": "inactive"},
      {"smiles": "Nc1nc(N)c(-c2ccccc2)s1", "Potency": "inactive"}
    ]}
  ]
}
